Assay results reported in PubChem BioAssay AID492998 (Southern Research Specialized Biocontainment Screening …, 2010).
Out of some 2,300 compounds screened, about 550 (24%) were called active. The list is a sample of the results. Potency and affinity values are given separately. A number with no mark means an inactive call. No rule for the calls is given here.

Assay: Vero E6 cell cytotoxicity, dose response, cytotoxicity control for non-replicating M. tuberculosis project, secondary assay (AID 492998);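 also: 100% = vehicle-treated cells and 0% = background wells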
Details: series mostly up to 20 µM; viability: at the top concentration

SMILES | viability [%]
Cc1ccc2cc3c(nc2c1)OCC3 | 99.3
O=C(Nc1nccs1)c1cc2cc(Cl)ccc2oc1=O | 109
O=C(NNc1ccc([N+](=O)[O-])cc1)C1CC2CCCC(C1)C2=O (configuration not stated) | 101
COCC(=O)Nc1ccccc1NC(C)=O | 94.4
O=C(OCc1ccc(Cl)c(Cl)c1)c1ccccn1 | 115
CCOc1cc(/C=N/NC(=O)c2ccccn2)ccc1OC(=O)c1cccs1 | 111
COC(=O)c1ccc(COC(=O)c2ccccn2)cc1 | 102
CCOc1ccc(OCc2ccc(C(=O)OCc3ccccn3)o2)cc1 | 103
Cc1ccccc1NC(=O)C1COc2ccccc2O1 (configuration not stated) | 91.7
O=C(OCc1ccccn1)c1ccc(COc2ccccc2Cl)o1 | 80.2
Nc1ccc2cc(Br)ccc2c1 | 81.7
N#CC(C(=O)NCc1ccco1)c1nc2ccccc2nc1N1CCOCC1 (configuration not stated) | 89.9
Nc1ncnc(Oc2cccc3cccnc23)c1[N+](=O)[O-] | 88.1
Cc1c([N+](=O)[O-])cnc(Sc2ccccc2)c1[N+](=O)[O-] | 77.3
O=C(NNC(=O)c1ccccc1F)c1ccc(-c2ccc(Cl)cc2)o1 | 100
Cn1cccc1/C=N/NC(=O)c1ccco1 | 98
C=CCNc1nc(C(=O)OCC(=O)c2cccc(Br)c2)cs1 | 101
O=C(CCNc1ccc(Cl)c(C(F)(F)F)c1)c1ccco1 | 76.2
O=C(CCNc1cccc(Cl)c1)c1cccs1 | 84.5
COc1ccc(C(=O)CCNc2ccc(F)cc2)cc1 | 103
Cc1ccc(C(=O)CCNc2ccc(Br)cc2)o1 | 86.6
O=C(COC(=O)c1ccc(O)cc1O)c1ccc2c(c1)OCO2 | 110
O=C(CCN1CCC(c2cccs2)=N1)c1cccs1 | 117
C/C(=N\Nc1ccc(Cl)cc1)c1c(O)cc(C)oc1=O | 102
Cc1ccc(N=Nc2c(C)[nH]n(C(N)=S)c2=O)cc1 | 85.3

SMILES | viability [%]
CSc1ccc(N=Nc2c(C)[nH]n(C)c2=O)cc1 | 97
Cn1nnnc1N=N/C(=N/Nc1ccccc1)c1ccccc1 | 80.9
CC(NC(=O)c1cc2ccccc2oc1=O)c1ccccc1 (configuration not stated) | 98.7
CCCCOC(=O)c1ccc(NC(=O)C2CCCO2)cc1 (configuration not stated) | 85.9
O=C(COc1ccc2ccccc2c1)N/N=C/c1ccccn1 | 103
Cc1cccc(OCC(=O)NNC(=O)c2cc3ccccc3oc2=O)c1 | 104
O=C(COC(=O)CCC(=O)c1ccc(F)cc1)Nc1ccccc1 | 101
CC(=O)OCCN(C)c1cc(SC(C)C)c2nonc2c1[N+](=O)[O-] | 101
CC(=O)OCCNc1cc(SCc2ccco2)c2nonc2c1[N+](=O)[O-] | 98.7
C/C(Cn1nnc([N+](=O)[O-])n1)=N\NC(=O)c1ccncc1 | 93.6
Cc1nc(-c2ccc(C(F)(F)F)cc2)sc1C(=O)NN | 100
Cc1cc(Cl)ccc1NNC(=O)c1cccs1 | 110
COC(=O)COc1ccc2c(=O)c(-c3ccccc3OC)coc2c1 | 103
Cc1ccnc(NC(=O)c2cc3ccccc3o2)c1 | 79.7
Cc1n[nH]c(C)c1CCOc1ccc(C(C)C)cc1 | 84
COc1cc(OC)cc(-c2nc3ccccc3c(=O)o2)c1 | 100
CCCOC(=O)c1ccc(NC(=O)C2C3C=CC(O3)C2C(=O)O)cc1 (configuration not stated) | 104
CC(=O)CCC1CC(c2ccc(Cl)cc2)=NO1 (configuration not stated) | 110
CCCCCCNC(=O)c1ccc(Br)o1 | 91.2
C=CC[n+]1ccn(-c2nc3ccccc3nc2[N-]S(=O)(=O)c2cccs2)c1 | 91.2
Cc1cc(C)c2sc(NC(=O)C3=COCCO3)nc2c1 | 95.5
COc1ccc(C(=O)Nc2nnc(C3=COCCO3)o2)cc1 | 87.2
COC(=O)c1ccc(OCC(=O)c2cccc(OC)c2)cc1 | 97.8
CCOc1ccc(-c2nnc(NC(=O)CCCOc3cccc(C)c3)o2)cc1 | 80.7
N[C@@H](Cc1ccccc1)c1nnc(SC/C=C/c2ccccc2)o1 | 105

SMILES | viability [%]
CSCCC(=O)N1CCCC(N2CCN(c3cccc(C(F)(F)F)c3)CC2)C1 (configuration not stated) | 93.2
COc1cccc(CN2CCC(N(CCc3ccccc3)Cc3ccccc3)CC2)c1OC | 78.8
Cc1cc2ccccc2n1CCNC(=O)C(C)(C)C | 104
O=C(COc1ccc(Nc2ccccc2)cc1)OCC(=O)N1CCCCC1 | 89.8
CCc1nnc(NC(=O)c2cc3ccccc3oc2=O)s1 | 104
CC(C)c1nnc(NC(=O)c2sc3ccccc3c2Cl)s1 | 92.5
O=C(Nc1sc2c(c1C(=O)O)CCCC2)c1ccc(F)cc1 | 75.2
COC(=O)c1sc(NC(=O)c2ccc([N+](=O)[O-])o2)c(C#N)c1C | 73
O=C(Nc1sc2c(c1C(=O)O)CCCCC2)c1ccccc1F | 75.1
CC(C)Cn1c(N)c(C(=O)COC(=O)c2ccc([N+](=O)[O-])o2)c(=O)n(C)c1=O | 90.9
O=C(c1ccc([N+](=O)[O-])o1)N1CCc2ccccc2C1 | 83
COc1ccc(COc2cccc(C=O)c2)cc1 | 95.5
CCc1ccccc1NC(=O)C1COc2ccccc2O1 (configuration not stated) | 118
O=C(OCc1cccc(F)c1)c1ccc2c(=O)n3c(nc2c1)CCC3 | 95.5
Cc1c(Cl)cccc1NC(=O)C(=O)NNC(=O)c1ccccc1F | 83.8
COc1cccc(N2C(=O)NC(=O)/C(=C/c3ccc([N+](=O)[O-])s3)C2=O)c1 | 101
c1ccc2sc(SCc3ccc(-c4nnco4)cc3)nc2c1 | 97.1
Oc1c(Br)cc(Br)cc1/C=N/c1nccs1 | 98.2
C/C(=N\NC(=O)c1nn(C)cc1Cl)c1ccncc1 | 112
CCOc1ccc(NC(=O)Cn2sc3nc(C)cc(C)c3c2=O)cc1 | 86.1
CCOc1ccc(OCC(=O)Nc2ccc(OC)cc2)cc1 | 95.9
Cc1cc(N2CCC(C)CC2)nc(-n2nc(C)cc2C)n1 | 72.8
CC(=O)c1ccc(OC(=O)c2ccc(-n3nc(C)cc3C)cc2)cc1 | 95.6
CC1(C)OC(c2ccccc2)=C/C(=C\C=N\NC(=O)c2ccncc2)O1 | 91.2
COc1ccc(N2CCN(CC(=O)NC(=O)NC(C)(C)C)CC2)cc1 | 94.7

SMILES | viability [%]
CN(C(=O)COC(=O)c1ccc([N+](=O)[O-])cc1Cl)C1CCCCC1 | 102
O=C(N/N=C/c1ccc[nH]1)c1ccc(Cl)cc1 | 99.1
Cc1ccc(O)c(C(=O)c2cc(C#N)c(=O)n(-c3nccs3)c2)c1 | 70.9
O=C(CC1CCCC1)OCn1nnc2ccccc2c1=O | 102
COc1ccc(-n2c3c(cc(C(=O)NNc4ccccc4)c2=O)C(=O)CC(C)(C)C3)cc1 | 102
CCOC(=O)Cc1ccc(NCc2ccc(Cl)cc2)cc1 | 93.4
CCOC(=O)c1c(C)nc2c3ccccc3ccn12 | 106
CCOC(=O)Cc1cc(=O)n2[nH]cc(-c3ccc(Cl)cc3)c2n1 | 94.1
CCOC(=O)C1(O)CC(C)=NN1C(=O)c1cccc(Br)c1 (configuration not stated) | 104
CCOc1ccc(NC(=O)CCc2ccc(C)o2)cc1 | 111
CC(C)(C)NC(=O)C(=O)NNC(=O)COc1ccc(Br)cc1 | 95.2
O=C(COC(=O)c1cccc(C(F)(F)F)c1)NCc1ccccc1 | 98.9
CCOC(=O)COc1ccc2c(c1)c(C(=O)OCC)c(C)n2CC | 95.5
CCCCN1CCC(O)(c2ccccc2)C(C(=O)c2ccccc2)C1 (configuration not stated) | 79.3
CCOc1c(OC(C)=O)ccc(/C=C2\N=C(SCC)SC2=O)c1[N+](=O)[O-] | 101
O=Cc1ccc(OC2OCCOC2Oc2ccc(C=O)cc2)cc1 (configuration not stated) | 108
Cc1cc2nc(CSc3ccc(Cl)cc3)cc(=O)n2[nH]1 | 99
CS(=O)(=O)Cc1nc2ccccc2oc1=O | 79.7
COc1cccc2cc(-c3nc4ccccc4o3)c(=O)oc12 | 92.9
O=C(CCN1CCN(C/C=C/c2ccccc2)CC1)Nc1ccc(Cl)cc1 | 87.6
Cc1ccc(-c2nnc(COC(=O)c3cccs3)o2)cc1 | 102
CCOC(=O)C(=NCCOC)NNc1cc(Cl)ccc1Cl | 106
Cc1cccc(OCC(O)Cn2c(=N)n(Cc3ccccc3)c3ccccc32)c1 (configuration not stated) | 75
OC(COc1ccccc1Cl)CN1CCN(CC(O)COc2ccccc2Cl)CC1 (configuration not stated) | 85.3
O=C(COc1ccccc1)NCCSCc1ccc(Cl)cc1 | 97.8

SMILES | viability [%]
OC(COc1ccc2ccccc2c1Br)Cn1ccnc1 (configuration not stated) | 89.5
CC(=O)n1cc(/C=C2/N=C(c3ccccc3)OC2=O)c2ccccc21 | 98.1
COc1cc(C(=O)ON=C2C=C(C)C(=O)C(C)=C2)cc(OC)c1OC | 86.3
CCOCC(=O)Nc1ccc(C)c(Cl)c1 | 106
Cc1cc(NC(=O)COC(=O)COc2ccc(C(=O)c3ccccc3)cc2)no1 | 95.8
O=C(O)c1ccc(NCc2ccc(Br)cc2)cc1 | 105
CC(=O)Nc1ccc(NC(=O)[C@@H]2CCCC[C@@H]2C(=O)O)cc1 | 100
O=C(COc1ccc2ccccc2c1)N1CCCC1 | 89
Nc1c(Cl)cc(Cl)cc1C(=O)OCC(=O)N1CCCC1 | 78.2
CCOC(=O)c1ccc(-c2ccc(C(=O)Nc3cccnc3)o2)cc1 | 88.4
CCOC(=O)C1CCCN(Cc2ccc(OCc3ccccc3)cc2)C1 (configuration not stated) | 96.5
CCC(C)NCCOc1ccc(C(C)(C)c2ccccc2)cc1 (configuration not stated) | 79.9
CN=C1S/C(=C\c2ccc(OCC(=O)OC)c(OC)c2)C(=O)N1C | 82
CC(C)CSc1nnc2c3ccccc3n(C)c2n1 | 85.3
CC(C)[C@@H]1CC[C@@H](C)C[C@H]1OC(=O)C[n+]1cc(-c2ccc(Cl)cc2)n2c1CCCCC2 | 100
COc1ccc(NC(=O)c2cc3ccccc3o2)cc1 | 90.1
CCCn1nnnc1NCc1ccc(C(C)C)cc1 | 97.6
CCc1nonc1NC(=O)COc1ccc(Cl)c(C)c1 | 101
O=C1/C(=C/c2ccccn2)COc2ccccc21 | 78.1
Cn1nnc(NC(=O)COc2ccc(C3CCCCC3)cc2)n1 | 110
O=C(NCc1ccc(F)cc1)c1cnccn1 | 98.9
O=C(Oc1ccccc1)c1ccc(COC(=O)c2cnccn2)cc1 | 94.8
